The campaign covered roughly 2,100 compounds. About 1,100 (52%) were called active. About 29% were inconclusive and are not listed. Calls come from the whole dose curve; as a rule, active = well fitted inhibition curve with a large enough effect; inconclusive = small, poorly fitted or top-dose-only effect; inactive = no such curve, though single readings can be large or run the other way. So high a share suggests a set chosen from earlier hits. Some of the results follow.
What follows are molecules tested against DNA dC->dU-editing enzyme APOBEC-3F (Homo sapiens) (UniProt Q8IUX4) (assay: qHTS for inhibitors of Vif-A3F interactions: Cherry picks counterscreen). Conditions: HeLa A3F-eYFP/Vif cells, eYFP fluorescence, 24 h; series mostly up to 46.1 µM; activity, negative = inhibitor: at the top concentration.
Sequence of DNA dC->dU-editing enzyme APOBEC-3F (Homo sapiens) (Q8IUX4 whole entry, looked up): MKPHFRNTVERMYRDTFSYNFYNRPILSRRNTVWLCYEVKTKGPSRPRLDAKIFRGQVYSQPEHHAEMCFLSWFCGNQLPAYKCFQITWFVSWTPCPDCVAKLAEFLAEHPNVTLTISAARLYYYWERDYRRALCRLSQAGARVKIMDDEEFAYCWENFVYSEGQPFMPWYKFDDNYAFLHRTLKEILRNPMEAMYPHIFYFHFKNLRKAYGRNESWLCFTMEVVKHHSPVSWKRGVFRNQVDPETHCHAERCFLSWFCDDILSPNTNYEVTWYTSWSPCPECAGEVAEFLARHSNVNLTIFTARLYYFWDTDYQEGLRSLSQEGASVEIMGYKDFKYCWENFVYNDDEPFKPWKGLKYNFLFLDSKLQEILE
Outline: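 HeLa cells stably expressing A3F-eYFP and Vif, cultured overnight, then treated 24 h at 37 degrees C with compounds at several concentrations; yellow fluorescence (488 nm Ex/500-530 nm Em) imaged on Acumen; MG132 positive control.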
Cc1cc(C)n(-c2nnc3n2N=C(c2c[nH]c4ccccc24)CS3)n1 was tested, and the Potency was 12.5 µM (active). Cc1cccc2c(=O)n3c(cc12)-c1[nH]c2ccccc2c1CC3 was tested, and the Potency was 16.4 µM (active). In the case of COc1ccc(N=Cc2oc3ccc4ccccc4c3c2O)cc1, the Potency is reported as 9.2 µM (active). With O=C1c2cccc3c(N4CCCCC4)ccc(c23)C(=O)N1c1ccccc1O the “activity, negative = inhibitor” value was 26.8% (inactive). C=CCOC(=O)C1=C(C)NC(C)=C(C(=O)OCC=C)C1c1cn(-c2ccccc2)nc1-c1ccco1 was tested, and the “activity, negative = inhibitor” value was -10.3% [at 36.9 µM] (inactive). For CC(C)(C)c1ccc(Cn2c(=O)cnc3ccccc32)cc1, the “activity, negative = inhibitor” value was -20.8% (inactive). For N#Cc1sc2nc(-c3cccs3)cc(-c3ccc(Cl)cc3)c2c1N, the Potency was 12.5 µM (active). With CCOC(=O)Cc1csc(NC(=O)c2sc3nc4c(C)cc(C)cc4cc3c2N)n1 the Potency was 16.4 µM (active). For CC(CC(=O)Nc1ccc2c(c1)c(=O)n(C)n2-c1ccccc1F)c1ccccc1 (stereo not given), the Potency was 12.5 µM (active). For CC(C)(C)c1ccc(Oc2ccc(NC(=O)c3ccccc3C(=O)O)cn2)cc1, the “activity, negative = inhibitor” value was 2.22% [at 36.9 µM] (inactive). With COc1ccc(OC)c(NC(=O)c2cc(-c3cc(C)cc(C)c3O)n[nH]2)c1 the “activity, negative = inhibitor” value was -0.959% (inactive). O=C(NC(=S)Nc1ccccc1N1CCCCC1)c1ccccc1 was tested, and the “activity, negative = inhibitor” value was -14.4% (inactive). CC(=O)Nc1cccc(-c2ccnc3c2CC(C)(C(=O)Nc2cccc(C(C)=O)c2)O3)c1 (stereo not given) was tested, and the Potency was 9.94 µM (active). In the case of Cc1sc2ncnc(SCC(=O)NC(C)(C)C)c2c1C, the “activity, negative = inhibitor” value is reported as 2.59% (inactive). In the case of COc1cc(/C=C2\C(=N)N3N=CSC3=NC2=O)cc(Br)c1OC(=O)c1ccco1, the “activity, negative = inhibitor” value is reported as 28.5% (inactive). Cc1cc(/C=C2\NC(=S)N(C)C2=O)ccc1N1CCCC1 was tested, and the Potency was 2.5 µM (active). With CCc1ccc(NC(=O)/C(C#N)=C/c2cc3ccc(C)cc3nc2N2CCOCC2)cc1 the Potency was 23.1 µM (active). In the case of COc1ccc(/C=N\NC(=O)c2ccccc2F)cc1COc1ccc(F)cc1F, the Potency is reported as 2.23 µM (active). For Cc1[nH]c2ccccc2c1/C=C/c1ccc2ccccc2n1, the Potency was 18.4 µM (active). With O=C(NC(=S)Nc1c(Cl)cc(Cl)cc1Cl)c1ccccc1 the “activity, negative = inhibitor” value was 0.68% (inactive). In the case of CCCCn1c(N)c(N(CCC(C)C)C(=O)c2ccc([N+](=O)[O-])o2)c(=O)[nH]c1=O, the “activity, negative = inhibitor” value is reported as -13.3% (inactive). In the case of N#C/C(=C\c1ccc(N2CCOCC2)o1)C(=O)NC1CCCCC1, the Potency is reported as 14 µM (active). For COc1cc(OC)c(C2Nc3cccc4cccc(c34)N2)c(OC)c1, the “activity, negative = inhibitor” value was -0.514% (inactive). For Nc1c(C(=O)Nc2ccc(S(=O)(=O)N3CCCC3)cc2)sc2nc3cc4c(cc3cc12)CCC4, the Potency was 14.6 µM (active). COc1ccc(C2CC(c3ccncc3)=NN2c2ccc(S(N)(=O)=O)cc2)cc1 (stereo not given) was tested, and the Potency was 20.6 µM (active). O=C1c2cccc3c(N4CCCCC4)ccc(c23)C(=O)N1c1cccc(O)c1 was tested, and the Potency was 3.66 µM (active). For CCN1/C(=C\C=C(C(C)=O)C(C)=O)Sc2ccccc21, the Potency was 14.6 µM (active). For C[n+]1ccc(/C=C/c2cc[n+](C)c3ccccc23)c2ccccc21, the “activity, negative = inhibitor” value was 0.363% (inactive). COc1ccc(N/C=C/C(=O)c2cc(OC)c(OC)c(OC)c2)cc1 was tested, and the Potency was 0.498 µM (active). Cc1ccc(CSc2nc(-c3ccc(C(C)(C)C)cc3)nc3cc(=O)[nH]n23)cc1 was tested, and the “activity, negative = inhibitor” value was -3.11% (inactive). With COc1cc(C2c3cc4c(cc3C(OC3OC5COC(c6cccs6)OC5C(O)C3O)C3COC(=O)C23)OCO4)cc(OC)c1O (stereo not given) the Potency was 11.2 µM (active). For COc1ccccc1CNc1nc2ccc(C)cc2n2nnnc12, the Potency was 23.1 µM (active). In the case of CCn1cc(/C=C/c2cc[n+](C)cc2)c2ccccc21, the Potency is reported as 0.0498 µM (active). Cc1ccc(-c2cc(-c3ccco3)c3c(N)c(C(=O)NN)oc3n2)cc1 was tested, and the Potency was 14.6 µM (active). In the case of Cc1ccccc1OCC(=O)NNC(=O)Nc1ccc(Cl)cc1, the Potency is reported as 4.98 µM (active). In the case of O=C1S/C(=C/c2ccc(N3CCOCC3)o2)C(=O)N1Cc1c(F)cccc1Cl, the Potency is reported as 2.23 µM (active). With Cc1nc(-c2ccc(Cl)cc2)sc1C(=O)NN the Potency was 14 µM (active). CCN(CC)c1ccc(/C=C/C2=C3C=CC=CC3NC=C2)cc1 (stereo not given) was tested, and the Potency was 23.1 µM (active). CC(C)C1C(=O)N(Cc2cn(CCC3OCCCO3)nn2)CCS(=O)(=O)N1Cc1ccc(-c2cccc(CO)c2)cc1 (stereo not given) was tested, and the “activity, negative = inhibitor” value was -8.31% [at 36.9 µM] (inactive). For CC(/C=C/c1ccc(N(C)C)cc1)=N\N=C(/N)SC1CC(=O)N(c2ccc(C(=O)O)cc2)C1=O (stereo not given), the “activity, negative = inhibitor” value was -28.3% (inactive). N#C/C(=C\c1ccc(N2CCOCC2)o1)C(=O)NCCc1ccccc1 was tested, and the “activity, negative = inhibitor” value was 39.2% (inactive). In the case of O=C(COC(=O)c1ccc(NS(=O)(=O)c2cccs2)cc1O)NCc1ccccc1, the Potency is reported as 4.44 µM (active). For CCc1ccc(-c2cc(C(F)(F)F)n3nc(C(=O)Nc4cnn(Cc5ccc(C)cc5)c4)cc3n2)s1, the Potency was 16.4 µM (active). For O=c1c2ccccc2sc2ccc(NCCCN3CCOCC3)cc12, the Potency was 16.4 µM (active). For CCC(C)[C@H](NC(=O)N1CC(=O)Nc2ccccc21)C(=O)Nc1ccccc1C (stereo not given in full), the Potency was 15.8 µM (active). For N#Cc1c(-c2ccccc2)c(-c2ccccc2)nn(CC(=O)NNC(=O)Nc2ccccc2)c1=O, the Potency was 4.44 µM (active). With Cc1ccc(Cc2c(C3CCCCC3)nc3ccc(C)cn23)cc1 the “activity, negative = inhibitor” value was -21.2% [at 36.9 µM] (inactive). For CC(=O)c1c(C)[nH]c(C(=O)Nc2ccc(Cl)cc2F)c1C, the “activity, negative = inhibitor” value was -0.176% (inactive). O=C(/C=C/c1ccco1)NC(=S)Nc1cccc(-c2nc3ccccc3o2)c1 was tested, and the Potency was 4.98 µM (active). With Cc1cccc(C(=O)NC(=S)N2CCc3ccccc3C2)c1 the “activity, negative = inhibitor” value was 1.57% (inactive). With CCCCOc1ccc2c(c1)/C(=C(\C(Cl)=C(Cl)Cl)[N+](=O)[O-])N2 the “activity, negative = inhibitor” value was -6.09% (inactive). With CC(C)n1c(O)c(N=Nc2ccc(Cl)nn2)c2ccccc21 the Potency was 18.4 µM (active). With N#Cc1ccc(-c2cccnc2)nc1SCC(=O)c1ccccc1 the Potency was 2.91 µM (active). With CC1(C)CCN2CCC(C)(C)c3c(O)ccc1c32 the Potency was 14 µM (active). Cc1ccc(/C=N/NC(=O)CCCOc2ccc(Cl)cc2Cl)cc1 was tested, and the Potency was 4.98 µM (active). In the case of N#C/C(=C/c1ccc(N2CCOCC2)o1)C(=O)NC1CCCCC1, the Potency is reported as 18.4 µM (active). O=C(NCc1ccc2c(c1)OCO2)c1cc([N+](=O)[O-])ccc1N1CCOCC1 was tested, and the Potency was 4.98 µM (active). CCOC(=O)c1c(-c2ccc(OC)cc2)csc1/N=C/C1C(=O)CCCC1=O was tested, and the “activity, negative = inhibitor” value was -17.2% (inactive). With Cc1sc2nc(CSCC(=O)Nc3ccccc3C#N)[nH]c(=O)c2c1C the “activity, negative = inhibitor” value was -1.56% (inactive). In the case of Cc1ccc(CNc2nc3ccc(Cl)cc3n3nnnc23)cc1, the Potency is reported as 11.6 µM (active). For Cc1cc(C)c(S(=O)(=O)Oc2ccccc2[N+](=O)[O-])c(C)c1, the Potency was 6.27 µM (active). COc1ccccc1-c1cc(-c2ccccc2)nc(SC(C(N)=O)c2ccccc2)c1C#N (stereo not given) was tested, and the Potency was 17.7 µM (active). With O=C1c2ccccc2-c2onc3c(N4CCN(C5CCCCC5)CC4)cc(NCCO)c1c23 the Potency was 5.8 µM (active). CC(=Nc1ccccc1)C1=C(O)C(Cc2ccccc2)NC1=O (stereo not given) was tested, and the Potency was 0.314 µM (active). In the case of Cc1cc(C(=O)N/N=C/c2ccc3c(c2)OCO3)c2ccccc2n1, the Potency is reported as 4.44 µM (active). With COc1ccc(C2C(C#N)=C(N)Oc3c2ccc2cccnc32)cc1OC (stereo not given) the Potency was 3.53 µM (active). With N=c1n(CC(=O)c2ccc([N+](=O)[O-])cc2)c2ccccc2n1Cc1ccccc1 the Potency was 20.6 µM (active). In the case of COc1ccc(C)c(Cn2c(-c3nonc3N)nc3ccccc32)c1, the Potency is reported as 1.58 µM (active). For COc1ccc(-c2ccc3c(c2)S(=O)(=O)c2cccc(C(=O)NCCOc4ccccc4)c2C3=O)cc1OC, the Potency was 14 µM (active). In the case of COc1cccc(-c2ccc3c(N)c(C(=O)c4ccc(Cl)cc4)sc3n2)c1, the Potency is reported as 16.4 µM (active). In the case of CC(=O)Nc1ccc(S(=O)(=O)N2c3ccccc3C(C)=CC2(C)C)cc1, the Potency is reported as 2.23 µM (active). For O=[N+]([O-])c1cc(-c2nc(-c3ccccc3)no2)ccc1NCc1ccco1, the Potency was 13 µM (active). For Cc1ccc(C=NNC(=O)c2cc(-c3cccnc3)nc3ccccc23)o1, the Potency was 8.86 µM (active). In the case of Cc1ccnc(NC(=O)Nc2ccc3c(c2)N(C)C(=O)CS3)c1, the Potency is reported as 23.1 µM (active). In the case of Cn1c(=O)c2c(nc(NC3CCCC3)n2C)n(C)c1=O, the “activity, negative = inhibitor” value is reported as 7.15% (inactive). For O=C(Nc1nc2ccc(F)cc2s1)c1ccc([N+](=O)[O-])o1, the Potency was 15.8 µM (active). In the case of Cc1cccc2cc3c(N)c(C(=O)N4CCOCC4)sc3nc12, the Potency is reported as 16.4 µM (active). With COc1ccc(Cl)cc1NC(=O)CN(C)CC(=O)Nc1ccccc1N1CCOCC1 the Potency was 3.53 µM (active). For CCN(CC(=O)NCc1ccc(F)cc1)C(=O)/C=C/c1ccc(OC)c(S(=O)(=O)NC(C)C)c1, the Potency was 4.98 µM (active). In the case of N#Cc1ccc(-c2cccs2)nc1SCc1c(F)cccc1Cl, the Potency is reported as 3.66 µM (active). For CN(/N=C/c1ccc(N(C)C)cc1)C1=NS(=O)(=O)c2ccccc21, the Potency was 11.2 µM (active). O=C(NC(=S)N1CCc2ccccc21)c1ccco1 was tested, and the “activity, negative = inhibitor” value was -3.14% (inactive). With COC(=O)C1CCC(=O)N1C(c1ccc(OC)cc1)c1cc(OC)c(OC)c(OC)c1 (stereo not given) the Potency was 0.79 µM (active). In the case of COc1ccc(OC)c(C2C=C(c3ccc(C)c(C)c3)Nc3nnnn32)c1 (stereo not given), the Potency is reported as 4.98 µM (active). For Cc1ccnc(N/C=C(\C#N)c2nc(-c3cccc(Br)c3)cs2)c1, the Potency was 15.8 µM (active). O=C(NC1C/C(=N/O)c2cc3c(cc21)OCO3)C(F)(F)F (stereo not given) was tested, and the “activity, negative = inhibitor” value was 11.8% (inactive). For Cc1cc2nc3s/c(=C/c4ccc(-c5ccccc5C(=O)O)o4)c(=O)n3c2cc1C, the Potency was 11.6 µM (active). In the case of Cc1cc(C)c(C(=O)N(CCN(C)C)CC2CCCN(Cc3ccccc3F)C2)o1 (stereo not given), the “activity, negative = inhibitor” value is reported as -1.53% (inactive). In the case of Cc1ccc(C)c(Nc2nn3c(=O)c4ccc(C(=O)NCc5cccs5)cc4nc3s2)c1, the Potency is reported as 20.6 µM (active). With COC(=O)C1C2CC3c4[nH]c5cc(OC)ccc5c4CCN3CC2CC(OC(=O)CC(C)=O)C1OC (stereo not given) the Potency was 18.4 µM (active). In the case of O=c1c2ccccc2nc(/C=C/c2ccc([N+](=O)[O-])o2)n1CCCO, the Potency is reported as 23.1 µM (active). For CN(C)c1ccc(/C=C/c2ccnc3ccccc23)c(N)c1, the Potency was 8.2 µM (active). For CN(C)c1ccc(/C=C/c2ccnc3ccc(-c4ccccc4)cc23)cc1, the Potency was 9.2 µM (active). In the case of Cc1cc(/C=C2\SC(=S)N(C)C2=O)c(C)n1-c1ccc(O)cc1, the Potency is reported as 18.4 µM (active). In the case of O=[N+]([O-])c1ccc(C2=Nc3cc(Cl)ccc3OC2)cc1, the “activity, negative = inhibitor” value is reported as -10.5% (inactive).

Source: PubChem BioAssay AID651815 (National Center for Advancing Translational Sciences (NCATS), 2012)
% is set by controls: 0 for no effect and ±100 for the full control effect; potency is the fitted concentration of half-maximal effect.
Note: nearly all actives have a fitted effect of over 65% in size.
